From PubChem BioAssay (EPA / NIEHS)
Results filed as inconclusive are left out. The source made the active and inactive calls. The calls were made as follows, unless noted: active = hit-call score of the fitted dose curve at least 0.9, where 1 is the maximum; inactive = score below 0.9.

Assays:
[1] = TAMU_HCS_1.5hr_SingleDonor1434_Cytotoxicity: Cytotoxicity Assessment using High-content Screening (HCS) Fluorescent Imaging for the Texas A&M University (TAMU) 1.5-hr Human Induced Pluripotent Stem Cell (iPSC)-derived Cardiotoxicity Assay (AID 2284234; active = hit-call score of the fitted dose curve at least 0.9, where 1 is the maximum)
How it was run: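 Nuclear counts from Hoechst 33342 imaging define cytotoxicity here, with EC10 (10% cell-count loss relative to DMSO) as point of departure. iPSC cardiomyocytes received 0.2-100 uM test chemical in 0.5% DMSO for 1.5 h at 37 C.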

[2] = TAMU_PeakParms_SingleDonor1434_QT: Texas A&M University (TAMU) 1.5-hr Human Induced Pluripotent Stem Cell (iPSC)-derived Cardiomyocytes Calcium (Ca+2) Flux Assay for Cardiotoxicity: QT (decay-rise ratio) (AID 2284235; active = hit-call score of the fitted dose curve at least 0.9, where 1 is the maximum)
How it was run: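 Decay/rise ratio of calcium-flux fluorescence scored after 90 min exposure (37C) of donor 1434 iPSC cardiomyocytes to 0.2–100 uM (0.5% DMSO). Beat-cessation and severe-notch points removed; POD is EC05, a 5% rise over DMSO.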

[3] = CCTE_Mundy_HCI_Cortical_NOG_NeuronCount: CCTE's Neurite Outgrowth Assay in rat cortical cells for Neuron Count, Mundy Lab (AID 2284236; active = hit-call score of the fitted dose curve at least 0.9, where 1 is the maximum;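 also: neurons counted by imaging betaIII-tubulin and Hoechst stained cortical cells; cells exposed to compound for about 48 hours before fixation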)
How it was run: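 Read-out: neuron number by high-content imaging of betaIII-tubulin (Alexa Fluor-488) and Hoechst-labelled rat primary cortical cells.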

[4] = CCTE_Mundy_HCI_Cortical_Synap_Neur_Matur_NeuronCount: CCTE's Synaptogenesis and Neurite Maturation Assay in rat cortical cells for Neuron Count, Mundy Lab (AID 2284242; active = hit-call score of the fitted dose curve at least 0.9, where 1 is the maximum;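 as to AC50: neuron number from Hoechst nuclei and MAP2 staining by high-content imaging; hits reduce neuron count versus DMSO baseline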)
How it was run: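 Rat cortical cultures; AraC DIV 5; chemical dosing + media change DIV 7 to DIV 12 (288.33 h readout). Fix, Hoechst, anti-MAP2/anti-synaptophysin immunostain; HCI neuron count vs DMSO baseline.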

[5] = UKN2_HCS_IMR90_cell_viability: Viability Assessment in the University of Konstanz (UKN) Leist Lab Neural Crest Cell Migration Assay in human induced IMR90 Pluripotent Stem Cells (UKN2) (AID 2284233);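 also: cells exposed to compound for 24 h after a 24 h migration phase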
How it was run: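 After calcein-AM/Hoechst staining, viability is quantified by high-content fluorescence imaging, relative to DMSO, in iPSC (IMR90)-derived neural crest cells. Exposure lasts 24 h, starting after a 24 h migration period on PLO/laminin/fibronectin coating.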

[6] = CCTE_Mundy_HCI_hNP1_Casp3_7: CCTE's Caspase-Glo 3/7 Assay in human neuroprogenitor cells for Apoptosis, Mundy Lab (AID 2284240)
How it was run: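 Apoptosis is scored by activated caspase-3/7 luminescence in WA09-derived neural progenitor cells, measured 26.5 h after chemical dosing. Values represent gain of signal relative to DMSO vehicle.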

[7] = CCTE_Mundy_HCI_hNP1_CellTiter: CCTE's Cell Titer-Glo 2 Assay in human neuroprogenitor cells for Viability, Mundy Lab (AID 2284241; active = hit-call score of the fitted dose curve at least 0.9, where 1 is the maximum)
How it was run: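 Human neural progenitor cells (hNP1, WA09-derived) were plated on poly-L-ornithine/laminin and grown 40 to 44 hours at 37 °C, 5% CO2 before chemical addition. Twenty-four hours later, ATP was measured by CellTiter-Glo luminescence; loss of signal versus DMSO indicates reduced viability.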

[8] = CCTE_Mundy_HCI_Cortical_NOG_BPCount: CCTE's Neurite Outgrowth Assay in rat cortical cells for Branch Point Count, Mundy Lab (AID 2284237);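 as to AC50: branch points counted about two days after chemical exposure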
How it was run: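 Measured 50.33 h after dosing, this morphology endpoint uses rat primary cortical cultures labelled for betaIII-tubulin. Branch points are quantified by high-content imaging, with DMSO as negative control and baseline.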

[9] = UKN4_HCS_LUHMES_cell_viability: Viability Assessment in the University of Konstanz (UKN) Leist Lab Neurite Outgrowth Assay in human LUHMES cells (UKN4) (AID 2284232)
How it was run: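 Day-2 differentiated LUHMES, 30000 cells/well, dosed ~30 min–2 h post-seeding; 24 h treatment incl. staining; Hoechst H-33342 + calcein-AM at 23.5 h; HCS imaging; DMSO-normalized, bidirectional fit.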

[10] = read-out: Interleukin 17A (IL17A), IL17A (gene 3605); assay: BSK_BT_xIL17A: BioMAP Diversity Plus: BT Assay for Interleukin 17A (IL17A) Biomarker Activity (AID 2284229); conditions: primary human B cells with PBMC
How it was run: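 Luminex xMAP quantification of secreted IL-17A after 24 h chemical exposure of a primary human B cell/PBMC co-culture. Signal increases fitted relative to DMSO negative control.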

[11] = read-out: Tumor necrosis factor (Homo sapiens) (UniProt P01375); assay: BSK_BT_xTNFa: BioMAP Diversity Plus: BT Assay for Tumor necrosis factor alpha (TNF-alpha) Biomarker Activity (AID 2284230); conditions: primary human B cells with PBMC
How it was run: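 Human primary co-culture of B cells and peripheral blood mononuclear cells; TNF-alpha in supernatant, 24 h post-dose, Luminex multiplex; DMSO = baseline.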

[12] = read-out: Vascular cell adhesion molecule 1 (VCAM1), VCAM1 (gene 7412); assay: BSK_MyoF_VCAM1: BioMAP Diversity Plus: MyoF Assay for Vascular cell adhesion molecule 1 (VCAM1) Biomarker Activity (AID 2284231); conditions: primary human lung fibroblasts
How it was run: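 ELISA readout of VCAM-1 on human lung fibroblast cultures 24 hours after dosing, analyzed for signal gain relative to DMSO. Overt cytotoxicity was checked by sulforhodamine B total-protein staining in parallel cultures.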

[13] = read-out: Collagen I, COL1A1 (gene 1277); assay: BSK_MyoF_CollagenI: BioMAP Diversity Plus: MyoF Assay for Collagen I Biomarker Activity (AID 2284238); conditions: primary human lung fibroblasts
How it was run: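 Collagen I levels measured by ELISA on human lung fibroblast cultures 24 h post-dosing, with curve fitting in the positive direction relative to DMSO; SRB staining of parallel wells marked cytotoxicity.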

[14] = read-out: Collagen III, COL3A1 (gene 1281); assay: BSK_MyoF_CollagenIII: BioMAP Diversity Plus: MyoF Assay for Collagen III Biomarker Activity (AID 2284239); conditions: primary human lung fibroblasts
How it was run: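 Collagen III biomarker quantified by ELISA in human lung fibroblast cultures 24 h after dosing. Activity fitted in the positive direction against DMSO as baseline.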

[15] = read-out: Interleukin 17F (IL17F), IL17F (gene 112744); assay: BSK_BT_xIL17F: BioMAP Diversity Plus: BT Assay for Interleukin 17F (IL17F) Biomarker Activity (AID 2284243); conditions: primary human B cells with PBMC
How it was run: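 Human B cells co-cultured with PBMC; secreted IL-17F quantified by LumineX xMAP 24 hours after chemical dosing. Activity fitted in the positive direction against DMSO negative control as baseline.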

[16] = read-out: Actin alpha 1 (ACTA1), ACTA1 (gene 58); assay: BSK_MyoF_ACTA1: BioMAP Diversity Plus: MyoF Assay for Actin alpha 1 (ACTA1) Biomarker Activity (AID 2284244); conditions: primary human lung fibroblasts
How it was run: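 ELISA read-out of a-SMA in primary human lung fibroblast cultures, 24 h post-dosing. Activity scored in the positive direction versus DMSO baseline.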

[17] = read-out: Interleukin 2 (IL2), IL2 (gene 3558); assay: BSK_BT_xIL2: BioMAP Diversity Plus: BT Assay for Interleukin 2 (IL2) Biomarker Activity (AID 2284245); conditions: primary human B cells with PBMC
How it was run: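 Readout: supernatant IL-2 via Luminex xMAP after 24 h chemical dosing of a B cell/PBMC primary human co-culture. DMSO serves as negative control and baseline; increases in signal were fitted.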

[18] = read-out: Basic fibroblast growth factor (bFGF), FGF2 (gene 2247); assay: BSK_MyoF_bFGF: BioMAP Diversity Plus: MyoF Assay for Basic fibroblast growth factor (bFGF) Biomarker Activity (AID 2284246); conditions: primary human lung fibroblasts
How it was run: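 Primary human lung fibroblast culture, 24 h compound exposure; ELISA read-out of bFGF. Positive-direction fit vs DMSO baseline. Cytotoxicity: SRB stain (0.1% SRB, 10% TCA fixation, 560 nm) in parallel wells.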

[19] = read-out: Collagen IV, COL4A1 (gene 1282); assay: BSK_MyoF_CollagenIV: BioMAP Diversity Plus: MyoF Assay for Collagen IV Biomarker Activity (AID 2284247); conditions: primary human lung fibroblasts
How it was run: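 ELISA read-out of Collagen IV in lung fibroblast cultures, 24 h post-dosing; gain of signal relative to DMSO vehicle baseline defines activity.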

[20] = read-out: Plasminogen activator inhibitor-1 (PAI1), SERPINE1 (gene 5054); assay: BSK_MyoF_PAI1: BioMAP Diversity Plus: MyoF Assay for Plasminogen activator inhibitor-1 (PAI1) Biomarker Activity (AID 2284256); conditions: primary human lung fibroblasts;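 also: PAI-1 protein level measured by ELISA in fibroblast cultures; PAI-1 read 24 h after compound addition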
How it was run: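 Human lung fibroblasts (MyoF system) were exposed to test chemicals for 24 h, then PAI-1 was quantified by ELISA. Activity was fitted in the positive (signal-gain) direction relative to DMSO vehicle as baseline.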

Measured: AC50

Sequence of Tumor necrosis factor (Homo sapiens) (P01375 whole entry, looked up): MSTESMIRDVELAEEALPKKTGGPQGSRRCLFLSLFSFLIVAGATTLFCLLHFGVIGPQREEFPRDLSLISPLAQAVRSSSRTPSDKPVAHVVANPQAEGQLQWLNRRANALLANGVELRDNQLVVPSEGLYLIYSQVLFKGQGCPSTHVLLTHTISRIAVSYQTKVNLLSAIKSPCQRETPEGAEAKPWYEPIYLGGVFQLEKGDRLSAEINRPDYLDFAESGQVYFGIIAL

CC(C)(c1ccc(O)cc1)c1ccc(O)cc1
inactive: [1] | [2] | [3] | [4]

CCCN(CCC)C(=O)SCC
inactive: [5] | [6] | [7]

CC(=O)[C@H]1CC[C@H]2[C@@H]3CCC4=CC(=O)CC[C@]4(C)[C@H]3CC[C@]12C
inactive: [1] | [2]

Cc1nn(C)c(Oc2ccccc2)c1C=NOCc1ccc(C(=O)OC(C)(C)C)cc1
active: [5] 14 µM | [3] 0.327 µM | [8] 0.014 µM | [6] 8.5 µM | [4] 0.00225 µM

C#CCOC(=O)[C@@H](C)Oc1ccc(Oc2ncc(Cl)cc2F)cc1
inactive: [5] | [3] | [8] | [6] | [7] | [4]

S=C([S-])NCCNC(=S)[S-].[Mn+2]
inactive: [6] | [4]
active: [9] 3.31 µM | [5] 16.1 µM

COCCO
not listed: [2] | [3] | [4] | [5] | [6] | [7] | [8] | [9]
inactive: all other assays above

CC1(C)C(C=C(Cl)Cl)C1C(=O)OCc1cccc(Oc2ccccc2)c1 (configuration not stated)
inactive: [2] | [6] | [7]
active: [3] 78.4 µM | [8] 84.5 µM | [4] 5.69 µM
